For six compounds, outcome and AC50 results are on record in PubChem BioAssay (EPA / NIEHS).

Results filed as inconclusive are left out. Activity calls are given as the source filed them. How the source made its calls, unless noted: active means hit-call score of the fitted dose curve at least 0.9, where 1 is the maximum; inconclusive means response in the unintended direction; inactive means score below 0.9.

A short description of assay [1]: TOX21_p53_BLA_p2_viability: Viability Assessment in the Tox21 HCT-116 p53 Agonism Beta-lactamase Assay, Phase 2 (AID 2283591).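 Further: actives lower the ATP signal meaning cytotoxicity.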 In a few lines: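 HCT116 p53-bla cells, 4000/well, dosed after 5 h plating (217-fold dilution of DMSO stocks) and incubated 16 h at 37C. Viability taken as cellular ATP by CellTiter-Glo luminescence after 30 min RT; signal loss marks cytotoxicity.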

The target in assay [2] is Cellular tumor antigen p53 (Homo sapiens) (UniProt P04637). Kind of assay: TOX21_p53_BLA_p2_ratio: Tox21 HCT-116 p53 Agonism Beta-lactamase Assay, Ratio, Phase 2 (AID 2283592). In a few lines:
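An inducible beta-lactamase reporter in HCT116 cells signals p53 pathway activation. After 16 h chemical exposure at 37C, cells load CCF4-AM substrate for 2 h at room temperature; activity is the cleaved/uncleaved emission ratio relative to DMSO.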

Assay [3] in a line: TOX21_p53_BLA_p3_viability: Viability Assessment in the Tox21 HCT-116 p53 Agonism Beta-lactamase Assay, Phase 3 (AID 2283593).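 Further: cells exposed to compound for 16 h before reading.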 The essentials:
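HCT116 cells, 4000/well, dosed 5 h after plating by pin transfer (217-fold dilution from DMSO stock) and incubated 16 h at 37C, 5% CO2. Viability read as ATP luminescence with CellTiter-Glo after 30 min at room temperature.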

Assay [4] deals with Cellular tumor antigen p53 (Homo sapiens) (UniProt P04637). In words: TOX21_p53_BLA_p3_ratio: Tox21 HCT-116 p53 Agonism Beta-lactamase Assay, Ratio, Phase 3 (AID 2283596). In a few lines: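 HCT116 p53-bla cells (4000/well) given compound in DMSO (217-fold dilution) after 5 h, incubated 16 h at 37C. CCF4-AM substrate 2 h at room temperature; 460/530 nm emission ratio, gain fitted against DMSO.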

Assay [5] in a line: TOX21_p53_BLA_p4_viability: Viability Assessment in the Tox21 HCT-116 p53 Agonism Beta-lactamase Assay, Phase 4 (AID 2283597).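 Further: hits lower the luminescence signal meaning cytotoxicity.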 In a few lines: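 Compound exposure of HCT116 cells lasts 16 h at 37C, 5% CO2, with DMSO stocks diluted 217-fold. Cellular ATP is then quantified by CellTiter-Glo luminescence after 30 min at room temperature.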
The nature of assay [6]: TOX21_p53_BLA_p5_viability: Viability Assessment in the Tox21 HCT-116 p53 Agonism Beta-lactamase Assay, Phase 5 (AID 2283600). In a few lines: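 Counter-readout for cytotoxicity: ATP-dependent luminescence from CellTiter-Glo, read in the beta-lactamase wells after 30 min at RT, following a 16 h compound exposure at 37C.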
Assay [7] has as its target Cellular tumor antigen p53 (Homo sapiens) (UniProt P04637). Kind of assay: TOX21_p53_BLA_p4_ratio: Tox21 HCT-116 p53 Agonism Beta-lactamase Assay, Ratio, Phase 4 (AID 2283601). The essentials:
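HCT-116 p53 beta-lactamase reporter cells (4000/well) preincubated 5 h, then compound (217-fold dilution of DMSO stock) for 16 h at 37C. CCF4-AM substrate added 2 h at room temperature; 460/530 nm emission ratio fitted upward versus DMSO.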

The nature of assay [8]: CCTE_Harrill_HTTr_Viability_MCF7: CCTE's 6-hour Cell Viability Assessment for the High-Throughput Transcriptomics (HTTr) Platform, in MCF-7 cells cultured in DMEM + 10% fetal bovine serum, Harrill Lab (AID 2284010; active means hit-call score of the fitted dose curve at least 0.9, where 1 is the maximum; inactive means score below 0.9). In a few lines: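 Membrane integrity was scored by high-content imaging of propidium iodide dye exclusion after a 6 h exposure across an eight-point dilution series. Data were fitted bidirectionally relative to DMSO as negative control and baseline.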

Assay [9] can be described thus: CCTE_Harrill_HTTr_Apoptosis_MCF7: CCTE's 6-hour Apoptosis Assessment for the High-Throughput Transcriptomics (HTTr) Platform, in MCF-7 cells cultured in DMEM + 10% fetal bovine serum, Harrill Lab (AID 2284011; active means hit-call score of the fitted dose curve at least 0.9, where 1 is the maximum; inactive means score below 0.9). The essentials: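 Cells are dosed with test chemicals at eight concentrations and imaged 6 hours later for caspase-3/7 activity using a green fluorogenic detection reagent. Activity is fitted in both directions against DMSO controls.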

The nature of assay [10]: TOX21_PR_BLA_Followup_Agonist_viability: Viability Assessment in the Tox21 HEK293 Progesterone Receptor (PR) Agonism Beta-lactamase Follow-Up Assay (AID 2283935).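 Further: signal loss means lower viability so actives are cytotoxic.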 The essentials:
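PR-UAS-bla HEK293T cells in 2% charcoal-stripped FBS medium, compound added after 6 hr plating, 16 hr at 37C/5% CO2. After bla FRET read, CellTiter-Glo added; luminescence read after 30 min at room temperature; signal loss marks cytotoxicity.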

The nature of assay [11]: TOX21_PR_BLA_Followup_Antagonist_viability: Viability Assessment in the Tox21 HEK293 Progesterone Receptor (PR) Antagonism Beta-lactamase Follow-Up Assay (AID 2283936).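 Further: hits lower the luminescence signal meaning cytotoxicity.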 The essentials: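 PR-UAS-bla HEK293T cells (3,000/well, 2% charcoal-stripped FBS) given compound plus R5020 agonist, 16 h at 37C. CellTiter-Glo added after bla read, 30 min at room temperature; luminescence loss indicates cytotoxicity.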

The target in assay [12] is PGR (gene 5241) (UniProt P06401). Kind of assay: TOX21_PR_LUC_Followup_Antagonist: Tox21 HEK293 Progesterone Receptor (PR) Antagonism Luciferase Follow-Up Assay (AID 2283938).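 Further: curve fitted upward as signal gain over DMSO baseline despite antagonist label.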 The essentials: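 A follow-up to the PR bla screen using HEK293-PR-A-luc cells, multiplexed with cell viability to flag cytotoxicity. Reporter luminescence after 16 h compound exposure was analysed relative to DMSO.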

For assay [13] the target is unchanged. Kind of assay: TOX21_PR_BLA_Followup_Antagonist_ratio: Tox21 HEK293 Progesterone Receptor (PR) Antagonism Beta-lactamase Follow-Up Assay, Ratio (AID 2283934). The essentials:
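PR-UAS-bla HEK293T cells in medium with 2% charcoal-stripped FBS were treated with compounds plus 1 nM (final) promegestone (R5020) for 16 hr at 37C. LiveBLAzer B/G FRET substrate was then added for 2 h at room temperature; signal is cleaved/uncleaved substrate ratio versus DMSO.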

The nature of assay [14]: TOX21_PR_LUC_Followup_Agonist_viability: Viability Assessment in the Tox21 HEK293 Progesterone Receptor (PR) Agonism Luciferase Follow-Up Assay (AID 2283941).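 Further: loss of signal means cytotoxicity so actives lower viability.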 In a few lines: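 HEK293-PR-A-luc cells, pre-cultured 5 days in 10% charcoal-stripped FBS, were seeded at 3,000 cells/well, rested 5 h at 37C, then given compound in DMSO for 16 h at 37C. Cellular ATP was read by CellTiter-Glo luminescence; signal loss indicates cytotoxicity.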

Chain of PGR (gene 5241) (P06401 whole entry, looked up): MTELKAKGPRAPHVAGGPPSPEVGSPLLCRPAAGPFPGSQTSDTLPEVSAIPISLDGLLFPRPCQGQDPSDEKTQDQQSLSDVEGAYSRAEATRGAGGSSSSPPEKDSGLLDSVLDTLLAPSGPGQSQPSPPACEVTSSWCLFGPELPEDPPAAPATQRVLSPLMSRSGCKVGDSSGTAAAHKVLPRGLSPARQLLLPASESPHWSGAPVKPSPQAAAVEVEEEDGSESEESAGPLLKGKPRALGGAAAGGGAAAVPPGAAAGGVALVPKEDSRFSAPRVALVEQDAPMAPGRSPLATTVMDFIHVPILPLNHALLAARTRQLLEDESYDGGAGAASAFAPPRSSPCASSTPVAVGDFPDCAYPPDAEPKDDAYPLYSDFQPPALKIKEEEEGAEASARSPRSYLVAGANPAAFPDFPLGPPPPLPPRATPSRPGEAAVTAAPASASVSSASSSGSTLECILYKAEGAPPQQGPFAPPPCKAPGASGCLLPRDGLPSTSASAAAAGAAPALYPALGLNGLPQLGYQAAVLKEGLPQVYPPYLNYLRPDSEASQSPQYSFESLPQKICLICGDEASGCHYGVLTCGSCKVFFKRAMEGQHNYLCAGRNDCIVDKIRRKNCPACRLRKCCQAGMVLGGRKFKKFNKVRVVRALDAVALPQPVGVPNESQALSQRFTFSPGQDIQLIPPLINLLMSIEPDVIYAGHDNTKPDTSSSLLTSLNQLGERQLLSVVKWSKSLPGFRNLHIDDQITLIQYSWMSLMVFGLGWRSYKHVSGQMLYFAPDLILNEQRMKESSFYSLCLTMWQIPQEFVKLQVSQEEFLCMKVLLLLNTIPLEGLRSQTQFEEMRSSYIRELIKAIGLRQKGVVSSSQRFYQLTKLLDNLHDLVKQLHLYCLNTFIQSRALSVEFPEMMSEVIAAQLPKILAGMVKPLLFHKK
Chain of Cellular tumor antigen p53 (Homo sapiens) (P04637 whole entry, looked up): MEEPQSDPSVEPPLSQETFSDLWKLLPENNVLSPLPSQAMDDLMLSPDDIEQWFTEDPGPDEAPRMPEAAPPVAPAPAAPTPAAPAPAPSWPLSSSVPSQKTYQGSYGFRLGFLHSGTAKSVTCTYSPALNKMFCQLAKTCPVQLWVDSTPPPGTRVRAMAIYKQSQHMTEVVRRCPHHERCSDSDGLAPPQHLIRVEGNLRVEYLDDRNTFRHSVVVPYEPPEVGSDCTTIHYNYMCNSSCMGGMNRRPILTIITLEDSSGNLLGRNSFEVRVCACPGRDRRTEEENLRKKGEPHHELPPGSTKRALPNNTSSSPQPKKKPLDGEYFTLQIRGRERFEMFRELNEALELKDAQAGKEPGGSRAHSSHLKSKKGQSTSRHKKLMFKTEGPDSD

For the compound `Nc1cc(-c2ccncc2)c[nH]c1=O`, the compound was classed as inactive in assay [1], in assay [2], in assay [3], in [4], in assay [5] and in assay [6]. The result in assay [7], in [8] and in assay [9] was inactive.

With `CCCCN1CCCC1C(=O)Nc1c(C)cc(C)cc1C` (stereo not given), the result in assay [1], in assay [2], in assay [3], in [4], in assay [5] and in assay [6] was inactive. For the same compound, the outcome in assay [7], in assay [10], in [11] and in assay [12] was inactive.

As for `C[C@@H]1C[C@H]2O[C@@]3(O[C@@H]2C(C)(C)O)[C@H](O)[C@@]2(C)[C@@H]4CC[C@H]5C(C)(C)[C@@H](O[C@@H]6OC[C@@H](O)[C@H](O)[C@H]6O)CC[C@@]56C[C@@]46CC[C@]2(C)[C@@H]13`, the compound was classed as inactive in [1], in [2], in assay [3], in [4], in assay [5] and in assay [7].

As usually defined, the AC50 is the midpoint of the concentration-response curve, whichever way the signal moves. As to `CN(C1CCCCC1)S(=O)(=O)c1ccccc1N`, the outcome in assay [1], in assay [2], in [3], in [4], in assay [5] and in assay [6] was inactive. The result in [7], in [10], in assay [11] and in [14] was inactive. For the same compound, the figures for the AC50 in assay [13] and in assay [12] were 25.7 µM (active) and 24.2 µM (active), respectively.

On to `C[C@]12CCC(=O)C=C1CC[C@@H]1[C@@H]2CC[C@@]2(C)[C@H]1CC[C@]2(O)C(=O)CO`, for which the result in [1], in [2], in assay [3], in [4], in assay [5] and in assay [6] was inactive. For the same compound, the result in assay [7], in assay [13], in [10], in assay [11], in assay [12] and in [14] was inactive.

Turning to `CN(C)CCc1c[nH]c2ccc(CS(=O)(=O)N3CCCC3)cc12`, the outcome in assay [1], in assay [2], in assay [3], in assay [4], in assay [5] and in assay [7] was inactive.
